# Records with an inconclusive call do not appear. Entries that show only a call come without a potency. Unmarked numbers belong to inactive results. Calls of active or inactive are those of the source. Calls come from the whole dose curve; as a rule, active = well fitted inhibition curve with a large enough effect; inconclusive = small, poorly fitted or top-dose-only effect; inactive = flat fitted curve, though single readings scatter.
# Tests used:
# [1] = qHTS profiling for inhibitors of Plasmodium falciparum proliferation (AID 504749); note: nearly all actives have a fitted effect of over 60% in size; conditions: P. falciparum in erythrocytes, SYBR Green DNA, 72 h
# Procedure, shortened: (§1)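 In a 72 h erythrocytic culture (37 C, humidified, 5% CO2) at 2.5% hematocrit and 0.3% starting parasitemia, compounds were tested; SYBR Green I in detergent lysis buffer stained parasite DNA overnight.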
# 3D7 = assay: as above; conditions: P. falciparum in erythrocytes, SYBR Green DNA, 72 h; series mostly up to 28.7 µM
# Procedure, shortened: as §1
# AA1029 = assay: as above; conditions: P. falciparum in erythrocytes, SYBR Green DNA, 72 h; series mostly up to 28.7 µM
# Procedure, shortened: as §1
# AS120 = assay: as above; conditions: P. falciparum in erythrocytes, SYBR Green DNA, 72 h; series mostly up to 28.7 µM
# Procedure, shortened: as §1
# ATS189 = assay: as above; conditions: P. falciparum in erythrocytes, SYBR Green DNA, 72 h; series mostly up to 28.7 µM
# Procedure, shortened: as §1
# ATS95 = assay: as above; conditions: P. falciparum in erythrocytes, SYBR Green DNA, 72 h; series mostly up to 28.7 µM
# Procedure, shortened: as §1
# C2A = assay: as above; conditions: P. falciparum in erythrocytes, SYBR Green DNA, 72 h; series mostly up to 28.7 µM
# Procedure, shortened: as §1
# CP185 = assay: as above; conditions: P. falciparum in erythrocytes, SYBR Green DNA, 72 h; series mostly up to 28.7 µM
# Procedure, shortened: as §1
# CP191 = assay: as above; conditions: P. falciparum in erythrocytes, SYBR Green DNA, 72 h; series mostly up to 28.7 µM
# Procedure, shortened: as §1
# CP192 = assay: as above; conditions: P. falciparum in erythrocytes, SYBR Green DNA, 72 h; series mostly up to 28.7 µM
# Procedure, shortened: as §1
# CP194 = assay: as above; conditions: P. falciparum in erythrocytes, SYBR Green DNA, 72 h; series mostly up to 28.7 µM
# Procedure, shortened: as §1
# CP201 = assay: as above; conditions: P. falciparum in erythrocytes, SYBR Green DNA, 72 h; series mostly up to 28.7 µM
# Procedure, shortened: as §1
# CP211 = assay: as above; conditions: P. falciparum in erythrocytes, SYBR Green DNA, 72 h; series mostly up to 28.7 µM
# Procedure, shortened: as §1
# CP215 = assay: as above; conditions: P. falciparum in erythrocytes, SYBR Green DNA, 72 h; series mostly up to 28.7 µM
# Procedure, shortened: as §1
# CP217 = assay: as above; conditions: P. falciparum in erythrocytes, SYBR Green DNA, 72 h; series mostly up to 28.7 µM
# Procedure, shortened: as §1
# 7G8 = assay: as above; conditions: P. falciparum in erythrocytes, SYBR Green DNA, 72 h; series mostly up to 28.7 µM
# Procedure, shortened: as §1
# CP203 = assay: as above; conditions: P. falciparum in erythrocytes, SYBR Green DNA, 72 h; series mostly up to 28.7 µM
# Procedure, shortened: as §1
# [2] = at 28.7 µM (top of the series), parasite line A
# [3] = at 28.7 µM (top of the series), parasite line B
# [4] = at 12.8 µM (top of the series), parasite line A
# [5] = at 12.8 µM (top of the series), parasite line B
# Potency is the fitted concentration of half-maximal effect.
SMILES,"activity, negative = inhibition [1, 2] [%]","activity, negative = inhibition [1, 3] [%]",Potency (3D7),Potency (AA1029),Potency (AS120),Potency (ATS189),Potency (ATS95),Potency (C2A),Potency (CP185),Potency (CP191),Potency (CP192),Potency (CP194),Potency (CP201),Potency (CP211),Potency (CP215),Potency (CP217),Potency (7G8),Potency (CP203),"activity, negative = inhibition [1, 4] [%]","activity, negative = inhibition [1, 5] [%]"
C=CCN1CCc2nc(N)sc2CC1,-6.7,2.41,inactive,inactive,inactive,inactive,inactive,inactive,inactive,inactive,inactive,inactive,inactive,inactive,inactive,inactive,,,,
NS(=O)(=O)Cc1noc2ccccc12,6.43,4.66,inactive,inactive,inactive,inactive,inactive,inactive,inactive,inactive,inactive,inactive,inactive,inactive,inactive,inactive,,,,
CN1CCN(c2cc3c(cc2F)c(=O)c(C(=O)O)cn3-c2ccc(F)cc2)CC1,-21.3,-17.5,inactive,inactive,,inactive,inactive,inactive,inactive,inactive,inactive,,inactive,inactive,,inactive,inactive,inactive,,
CN1CCN(CCC(=O)N2c3ccccc3Sc3ccc(C(F)(F)F)cc32)CC1,8.92,-2.7,inactive,,inactive,,inactive,inactive,,,inactive,inactive,inactive,,inactive,inactive,10 µM (active),,,
CC1CCc2c(N3CCC(O)CC3)c(F)cc3c(=O)c(C(=O)O)cn1c23 (stereo unspecified),-29.3,-19.8,,,,,inactive,inactive,,,inactive,inactive,inactive,inactive,,,11.2 µM (active),,,
CN1CCN(C2=Nc3cc(F)ccc3Cc3ccccc32)CC1,-5.08,-0.186,inactive,,,,,inactive,inactive,inactive,inactive,,inactive,inactive,inactive,inactive,12.6 µM (active),inactive,,
Cl/C(=C\n1cncn1)c1ccc(Cl)cc1Cl,10.9,7.76,inactive,inactive,inactive,inactive,inactive,inactive,inactive,inactive,inactive,inactive,inactive,inactive,inactive,inactive,,inactive,,
COc1ccc(C(=O)c2ccccc2)c(O)c1,-10.8,10.2,,inactive,inactive,,inactive,inactive,inactive,,inactive,inactive,inactive,inactive,inactive,inactive,10 µM (active),inactive,,
O=c1[nH]c(=O)n([C@H]2C[C@H](O)[C@@H](CO)O2)cc1F,0.388,-0.681,inactive,inactive,inactive,inactive,inactive,inactive,inactive,inactive,inactive,inactive,inactive,inactive,inactive,inactive,,inactive,,
CCC(C(=O)OCCOCCN(CC)CC)c1ccccc1 (stereo unspecified),5.84,5.27,inactive,,inactive,,inactive,inactive,inactive,inactive,inactive,,inactive,inactive,inactive,inactive,,,,
CCOC(=O)Nc1ccc2c(c1)N(C(=O)CCN1CCOCC1)c1ccccc1S2,,,inactive,inactive,inactive,inactive,inactive,inactive,inactive,,inactive,inactive,inactive,inactive,inactive,inactive,,,5.76,22.5
CN1CCC(OC(c2ccccc2)c2ccccc2)CC1,,,inactive,2.51 µM (active),,,,inactive,,inactive,inactive,,inactive,,,,,,-11.2,-2.27
CCCCC(CC)COC(=O)/C=C/c1ccc(OC)cc1 (stereo unspecified),10.4,11.8,inactive,inactive,inactive,inactive,inactive,inactive,inactive,inactive,inactive,inactive,inactive,inactive,inactive,inactive,,inactive,,
O=C(Oc1cccc2cccnc12)c1ccccc1,5.84,-15.2,inactive,inactive,inactive,inactive,inactive,inactive,inactive,inactive,inactive,inactive,inactive,inactive,inactive,inactive,,inactive,,
CCN(CC)CCOc1ccccc1C(=O)CCc1ccccc1,2.97,-13.2,inactive,,,,,inactive,,inactive,inactive,,,,,,,,,

# — PubChem BioAssay (NCATS)
